Composite z-score and z-score data for nine compounds are collected here from PubChem BioAssay.

Active and inactive are the calls of the source.

Experiment [1] is described as follows: binders of probe aFSTL3 on microarray, primary screen, stem cell growth factor project, biochemical, small-molecule microarray, fluorescence 635/667 (AID 1064).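 Note: measures binding of the biotinylated anti-FSTL3 antibody to printed compounds.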 The conditions noted are these: higher = more signal.
Experiment [2] can be described thus: binders from COS7 lysate, DM2A8 probe, primary screen, torsin A project, cell lysate, small-molecule microarray, fluorescence 635/667 (AID 1065). Particulars: higher = more signal, COS7 lysate expressing mutant human TOR1A.
Experiment [3] can be described thus: binders of probe aFGF2 on microarray, primary screen, stem cell growth factor project, biochemical, small-molecule microarray, fluorescence 635/667 (AID 1067).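 Note: measures binding of biotinylated aFGF2 protein to printed compounds on slides; z-score merges feature fluorescence and signal-to-noise across triplicate slides.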 The conditions noted are these: higher = more signal.
A short description of experiment [4]: binders of probe aFGF10 on microarray, primary screen, stem cell growth factor project, biochemical, small-molecule microarray, fluorescence 635/667 (AID 1071).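 Note: score merges 667 nm spot intensity and signal to noise from triplicate slides.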 Particulars: higher = more signal.
For experiment [5], the target named is Neurogenic locus notch homolog protein 2 (Homo sapiens) (UniProt Q04721). The experiment is described as follows: Notch2 binders on small-molecule microarrays, primary screen, biochemical, small-molecule microarray, 635 nm fluorescence, stem cell growth factors (AID 1073). Particulars: Notch2 binding, higher = more signal.
The target in experiment [6] is Pro-neuregulin-1, membrane-bound isoform (Homo sapiens) (UniProt Q02297). The experiment is described as follows: NRG1 binders on small-molecule microarrays, primary screen, psychiatric disease protein project, biochemical, small-molecule microarray, fluorescence 635/667 (AID 1075).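 Note: score combines 667 nm spot fluorescence with signal to noise.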 Particulars: NRG1 binding, 635 nm fluorescence, higher = more signal.
Experiment [7] relates to Neuregulin-1 EGF-like domain. The experiment is described as follows: binders of neuregulin-1 EGF-like domain, primary screen, biochemical, small-molecule microarray, 635 nm fluorescence (AID 1081).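 Note: binding of the protein to compounds printed on small-molecule microarray slides.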 Particulars: small-molecule microarray binding, higher = more signal.
The nature of experiment [8]: FRG1 promoter luciferase signal modulators, primary screen, FRG1 inhibition for FSHD, cell-based, C2C12 myotubes, firefly/Renilla luciferase, luminescence (AID 1084). Particulars: higher = more signal, called active from +8 up or from −8 down.
Experiment [9] can be described thus: binders of probe aFST on microarray, primary screen, stem cell growth factor project, biochemical, small-molecule microarray, fluorescence 635/667 (AID 1086).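 Note: score merges 667 nm fluorescence with signal-to-noise of each printed compound spot.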 Particulars: higher = more signal.
Experiment [10] can be described thus: binders of probe aHhip on microarray, primary screen, stem cell growth factor project, biochemical, small-molecule microarray, fluorescence 635/667 (AID 1087).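 Note: score merges spot fluorescence at 667nm with spot signal to noise ratio.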 Particulars: higher = more signal.
In experiment [11] the test system is PRMT1 (protein arginine N-methyltransferase 1). The experiment is described as follows: PRMT1 binders on small-molecule microarrays, primary screen, biochemical, small-molecule microarray, 635 nm fluorescence (AID 1088).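 Note: binding of Prmt1 protein to compounds spotted on small-molecule microarray slides.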 Particulars: small-molecule microarray binding, higher = more signal.
A short description of experiment [12]: yeast growth modulation, basal conditions, primary screen, YJM789 clinical isolate, OD600, 24 h (AID 1089).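 Note: growth of clinical yeast isolate S. cerevisiae YJM 789 seeded 1000 cells per well; test concentration not given here.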 The conditions noted are these: S. cerevisiae YJM789 growth, higher = more signal, called active from +8 up or from −8 down.
Experiment [13] can be described thus: fission yeast growth modulation, primary screen, strain 972, OD600, 24 h, no modulator (AID 1090).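 Note: basal condition with compound alone and no growth modifier present; test concentration not given here.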 The conditions noted are these: S. pombe 972 growth, higher = more signal, called active from +8 up or from −8 down.
The nature of experiment [14]: S. cerevisiae growth modulation with rapamycin, primary screen, strain BY4716, OD600, 96 h (AID 1091). Note: test concentration not given here. Particulars: higher = more signal, called active from +8 up or from −8 down.
The target of experiment [15] is Torsin-1A-interacting protein 2 (Homo sapiens) (UniProt Q8NFQ8). The experiment is described as follows: LULL1 binders on small-molecule microarray, primary screen, cell lysate, human LULL1 lysate, 635/667 nm fluorescence (AID 1092).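 Note: probe is lysate of COS7 cells overexpressing human LULL1; score merges per-feature 667 nm fluorescence with signal-to-noise.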 Particulars: hLULL1 lysate binding, 635 nm fluorescence, higher = more signal.
The nature of experiment [16]: E. coli growth modulation, two-sided OD650, primary screen, E. coli filamentation project, strain DRC41, 24 h (AID 1093).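 Note: MC1000 strain lacking acrAB efflux and sulA so SOS filamentation is blocked; test concentration not given here.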 Particulars: OD650, 24 h, higher = more signal, called active from +8 up or from −8 down.
Experiment [17] is described as follows: small-molecule microarray binders of probe aLefty2, primary screen, biochemical, biotinylated probe, 635/667 nm fluorescence (AID 1094).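 Note: score merges spot fluorescence near 667 nm with spot signal-to-noise ratio.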 The conditions noted are these: higher = more signal.
Experiment [18] has as its system Noggin (protein binding on small-molecule microarray). The experiment is described as follows: Noggin binders on small-molecule microarray, primary screen, biochemical, 635/667 nm fluorescence (AID 1095).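 Note: score merges 667 nm feature fluorescence with signal to noise over triplicate slides.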 Particulars: 635 nm fluorescence, higher = more signal.
The target in experiment [19] is Neurogenic locus notch homolog protein 3 (Homo sapiens) (UniProt Q9UM47). The experiment is described as follows: NOTCH3 binders on small-molecule microarray, primary screen, biochemical, 635/667 nm fluorescence (AID 1096). The conditions noted are these: NOTCH3 binding, 635 nm fluorescence, higher = more signal.
A short description of experiment [20]: small-molecule microarray binders of probe aEGFR, primary screen, biochemical, biotinylated probe, 635/667 nm fluorescence (AID 1097).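 Note: probe is a biotinylated anti-EGFR antibody binding compounds printed on slides; score combines fluorescence near 667 nm and signal to noise of each spot.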 Particulars: higher = more signal.

Chain of Pro-neuregulin-1, membrane-bound isoform (Homo sapiens) (Q02297 whole entry, looked up, the tested form may be a part, canonical isoform): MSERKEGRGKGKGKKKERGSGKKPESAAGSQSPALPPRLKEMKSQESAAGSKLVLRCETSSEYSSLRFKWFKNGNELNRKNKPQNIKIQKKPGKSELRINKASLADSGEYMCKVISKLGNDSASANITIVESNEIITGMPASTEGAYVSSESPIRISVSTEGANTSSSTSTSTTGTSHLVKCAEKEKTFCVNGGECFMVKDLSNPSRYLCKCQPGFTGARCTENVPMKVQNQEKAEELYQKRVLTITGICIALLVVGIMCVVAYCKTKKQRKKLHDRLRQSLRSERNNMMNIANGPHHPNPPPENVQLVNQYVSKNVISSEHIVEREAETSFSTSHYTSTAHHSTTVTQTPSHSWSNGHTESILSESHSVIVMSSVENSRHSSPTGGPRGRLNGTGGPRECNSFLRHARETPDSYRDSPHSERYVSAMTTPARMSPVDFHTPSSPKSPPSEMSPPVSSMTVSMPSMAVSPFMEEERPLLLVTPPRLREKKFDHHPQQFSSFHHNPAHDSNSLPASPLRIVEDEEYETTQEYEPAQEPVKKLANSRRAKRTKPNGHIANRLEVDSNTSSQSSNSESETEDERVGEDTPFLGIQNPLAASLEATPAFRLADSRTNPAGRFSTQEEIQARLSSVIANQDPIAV
Chain of Neurogenic locus notch homolog protein 3 (Homo sapiens) (Q9UM47 whole entry, looked up): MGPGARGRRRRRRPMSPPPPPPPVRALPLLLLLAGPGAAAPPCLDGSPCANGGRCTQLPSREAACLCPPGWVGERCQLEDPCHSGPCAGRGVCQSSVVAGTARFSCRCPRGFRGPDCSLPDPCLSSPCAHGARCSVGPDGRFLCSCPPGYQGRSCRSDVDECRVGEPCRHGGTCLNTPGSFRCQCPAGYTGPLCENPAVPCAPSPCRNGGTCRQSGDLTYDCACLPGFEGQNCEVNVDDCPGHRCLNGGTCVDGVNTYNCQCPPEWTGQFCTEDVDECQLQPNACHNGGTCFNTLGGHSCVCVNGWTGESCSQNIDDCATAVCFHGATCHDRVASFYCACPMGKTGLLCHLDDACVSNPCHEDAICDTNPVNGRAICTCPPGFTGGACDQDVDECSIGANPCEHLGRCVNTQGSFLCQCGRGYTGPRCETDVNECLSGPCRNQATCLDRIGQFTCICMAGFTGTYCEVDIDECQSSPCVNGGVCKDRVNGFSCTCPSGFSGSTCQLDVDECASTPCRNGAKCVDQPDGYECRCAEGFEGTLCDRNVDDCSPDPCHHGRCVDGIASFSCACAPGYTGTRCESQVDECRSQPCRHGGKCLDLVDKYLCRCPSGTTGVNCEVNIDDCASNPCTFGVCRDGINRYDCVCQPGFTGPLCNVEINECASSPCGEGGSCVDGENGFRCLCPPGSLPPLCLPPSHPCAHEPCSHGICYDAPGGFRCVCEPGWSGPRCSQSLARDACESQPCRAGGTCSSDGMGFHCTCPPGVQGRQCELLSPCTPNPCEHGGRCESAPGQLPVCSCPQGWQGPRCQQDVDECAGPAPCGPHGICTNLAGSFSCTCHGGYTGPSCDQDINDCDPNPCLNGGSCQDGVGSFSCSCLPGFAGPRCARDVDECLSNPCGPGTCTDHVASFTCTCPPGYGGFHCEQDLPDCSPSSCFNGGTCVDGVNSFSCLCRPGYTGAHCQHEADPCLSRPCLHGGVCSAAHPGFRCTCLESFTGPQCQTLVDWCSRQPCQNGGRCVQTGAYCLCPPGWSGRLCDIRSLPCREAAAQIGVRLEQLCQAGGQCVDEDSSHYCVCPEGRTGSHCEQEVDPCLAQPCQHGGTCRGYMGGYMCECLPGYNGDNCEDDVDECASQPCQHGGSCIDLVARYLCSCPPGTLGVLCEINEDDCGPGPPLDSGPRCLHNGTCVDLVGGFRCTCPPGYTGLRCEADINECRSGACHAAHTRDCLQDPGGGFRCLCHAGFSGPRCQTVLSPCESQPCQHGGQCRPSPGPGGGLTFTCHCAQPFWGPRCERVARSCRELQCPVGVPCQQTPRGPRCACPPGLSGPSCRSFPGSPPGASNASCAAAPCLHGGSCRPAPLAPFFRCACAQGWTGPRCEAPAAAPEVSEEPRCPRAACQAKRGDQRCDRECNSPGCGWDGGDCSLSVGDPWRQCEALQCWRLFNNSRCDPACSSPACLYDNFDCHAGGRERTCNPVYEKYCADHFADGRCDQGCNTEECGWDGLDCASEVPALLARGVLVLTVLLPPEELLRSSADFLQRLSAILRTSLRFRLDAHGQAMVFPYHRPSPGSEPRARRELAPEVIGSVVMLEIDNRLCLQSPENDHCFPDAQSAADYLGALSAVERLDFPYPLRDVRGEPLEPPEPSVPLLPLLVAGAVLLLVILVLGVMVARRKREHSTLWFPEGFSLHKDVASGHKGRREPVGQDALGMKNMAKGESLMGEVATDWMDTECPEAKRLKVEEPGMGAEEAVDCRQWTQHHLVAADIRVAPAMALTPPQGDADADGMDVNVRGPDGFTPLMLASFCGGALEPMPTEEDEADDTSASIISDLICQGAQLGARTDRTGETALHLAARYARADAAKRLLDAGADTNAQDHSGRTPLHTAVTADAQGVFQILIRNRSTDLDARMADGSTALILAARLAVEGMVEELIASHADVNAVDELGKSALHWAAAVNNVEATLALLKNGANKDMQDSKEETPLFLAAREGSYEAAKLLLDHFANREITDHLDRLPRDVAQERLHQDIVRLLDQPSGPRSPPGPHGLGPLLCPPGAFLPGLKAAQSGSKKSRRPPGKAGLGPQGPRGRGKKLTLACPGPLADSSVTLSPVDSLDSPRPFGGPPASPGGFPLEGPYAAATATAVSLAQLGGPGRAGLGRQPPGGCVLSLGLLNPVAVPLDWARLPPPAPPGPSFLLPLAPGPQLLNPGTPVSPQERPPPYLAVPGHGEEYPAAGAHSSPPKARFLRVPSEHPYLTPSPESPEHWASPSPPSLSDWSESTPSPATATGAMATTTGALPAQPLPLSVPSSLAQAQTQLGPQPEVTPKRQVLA
Chain of Torsin-1A-interacting protein 2 (Homo sapiens) (Q8NFQ8 whole entry, looked up): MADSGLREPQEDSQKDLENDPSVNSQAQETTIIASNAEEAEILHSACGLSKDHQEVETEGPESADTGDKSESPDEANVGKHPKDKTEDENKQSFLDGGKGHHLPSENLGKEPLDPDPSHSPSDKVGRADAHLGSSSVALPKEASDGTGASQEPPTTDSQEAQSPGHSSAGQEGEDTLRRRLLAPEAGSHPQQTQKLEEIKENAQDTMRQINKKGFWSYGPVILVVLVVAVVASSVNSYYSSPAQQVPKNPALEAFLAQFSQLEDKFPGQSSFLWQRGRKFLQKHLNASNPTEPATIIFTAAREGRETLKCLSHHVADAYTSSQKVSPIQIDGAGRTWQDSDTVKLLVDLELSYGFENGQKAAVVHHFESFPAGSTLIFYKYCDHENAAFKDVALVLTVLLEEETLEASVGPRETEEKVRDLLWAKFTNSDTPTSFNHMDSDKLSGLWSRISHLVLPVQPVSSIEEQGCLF

For the compound `CC[C@@H]1[C@@H]2C3C(=O)N(CC)C(=O)C3CC(=O)[C@@H]2[C@H](c2ccc(C)cc2)N1S(=O)(=O)c1ccc(C)cc1` (stereo not given in full), the composite z-score in experiment [1] is -0.38; in experiment [2] it was 0.0428; in [3], 0.161; in experiment [4], 0.383; in [5], 1.56; in experiment [6], 1.37. Moreover, the composite z-score is 1.1 in [7]; 0.635 in experiment [9]; -0.19 in experiment [10]; 1.29 in experiment [11]; 3.3 in experiment [15]; -0.128 in [17]. The composite z-score is 0.381 in experiment [18], 0.919 in experiment [19] and -0.0371 in [20]. Besides, the z-score in experiment [8] is -1.04 (inactive); in experiment [12] it was -2.69 (inactive); in experiment [13] it was 0.321 (inactive); in experiment [14] it was 0.336 (inactive); in [16], 0.957 (inactive).
For `C=CCC(OC(C)=O)[C@@H]1[C@@H](N(Cc2cccc3ccccc23)C(=O)Cc2ccc(F)cc2)c2cc(OCCCO)ccc2N1C(=O)Cc1ccc(OC)cc1` (stereo not given in full), the composite z-score in [1] is -0.449; in experiment [2], 0.202; in [3], -0.116; in experiment [4], 0.493; in experiment [5], -0.045; in experiment [6], -0.418. For the same compound, the composite z-score in [7] is -0.424; in experiment [9], 0.0417; in [10] it was -0.191; in experiment [11], -0.151; in [15], -0.0743; in experiment [17], -0.0137. Further, the composite z-score was 0.122 in experiment [18], 0.159 in [19] and -0.309 in [20]. Moreover, the z-score is -1.05 (inactive) in experiment [8]; -1.18 (inactive) in [12]; 0.246 (inactive) in experiment [13]; -0.72 (inactive) in experiment [14]; 0.802 (inactive) in experiment [16].
`CN1C(=O)C2C=CC(C(O)c3ccc(F)cc3)N(N3CCCCC3)C2C1=O` (stereo not given): the composite z-score amounted to 1.1 in experiment [1]; 1.72 in experiment [2]; 0.344 in experiment [3]; 0.139 in [4]; 1.44 in [5]; 1.17 in [6]. For the same compound, the composite z-score worked out at 1.19 in [7]; 0.713 in experiment [9]; 0.0274 in experiment [10]; 1.07 in experiment [11]; 2.78 in experiment [15]; 0.682 in experiment [17]. Besides, the results for the composite z-score in experiment [18], in experiment [19] and in [20] were -0.513, 0.721 and 0.204, respectively. Also, the z-score in experiment [8] was 0.532 (inactive); in experiment [12], 1.15 (inactive); in experiment [13], 1.27 (inactive); in experiment [14] it was 2.06 (inactive); in [16] it was -1.17 (inactive).
Regarding `COc1ccc(C(=O)Nc2ccc(CN3C(=O)[C@]4(O[C@H](CCn5cc([C@H](O)c6ccccc6)nn5)[C@@H]([Si](C)(C)c5ccc(OC)cc5)[C@@H]4C)c4ccccc43)cc2)cc1`, the composite z-score in [1] was 0.804; in experiment [2], 0.0963; in experiment [3], -0.172; in experiment [4], -0.161; in experiment [5], -0.284; in experiment [6], 0.178. The composite z-score is 0.923 in experiment [7]; 0.198 in experiment [9]; -0.0994 in experiment [10]; 0.466 in [11]; 0.658 in experiment [15]; 0.101 in experiment [17]. Also, the composite z-score in [18] is 0.341; in experiment [19], -0.047; in experiment [20], -0.169. In addition, the z-score in [8] was -0.855 (inactive); in experiment [12] it was -0.0933 (inactive); in experiment [13], -0.262 (inactive); in experiment [14], 1.61 (inactive); in experiment [16] it was -0.615 (inactive).
`C[C@@H]1ON(c2ccccc2)[C@H](c2ccccc2)[C@H]1C(=O)N1C(=O)OC[C@H]1Cc1ccccc1`: the composite z-score was -0.414 in experiment [1]; 0.464 in experiment [2]; -0.127 in experiment [3]; 0.464 in experiment [4]; 0.844 in experiment [5]; 0.243 in experiment [6]. The composite z-score is 0.539 in experiment [7]; 0.138 in [9]; 0.0574 in [10]; 1.3 in experiment [11]; 0.786 in [15]; -0.166 in experiment [17]. The composite z-score is 0.405 in experiment [18], 0.826 in [19] and -0.0549 in experiment [20]. Also, the z-score in [8] was -0.114 (inactive); in experiment [12], 0.713 (inactive); in experiment [13] it was -0.451 (inactive); in experiment [14], 0.125 (inactive); in experiment [16], 0.547 (inactive).
For the compound `COc1ccc([Si](C)(C)[C@H]2[C@H](CCO)O[C@@]3(C(=O)N(Cc4cccc(N5CCOC5=O)c4)c4ccccc43)[C@@H]2C)cc1`, the composite z-score in [1] was -0.167; in [2] it was -0.16; in [3] it was -0.034; in [4], 0.674; in experiment [5], 0.849; in [6] it was 0.843. In addition, the composite z-score in [7] was 0.783; in [9], -0.292; in experiment [10], 0.0373; in [11], 1.39; in experiment [15] it was 2.39; in experiment [17], 0.514. In addition, the composite z-score in [18] was 0.459; in experiment [19] it was 1.14; in experiment [20], -0.0973. Moreover, the z-score in experiment [8] is -2.15 (inactive); in experiment [12], 2.81 (inactive); in experiment [13], -0.406 (inactive); in [14] it was 34 (active); in experiment [16] it was 0.228 (inactive).
Regarding `O=C1c2ccccc2[C@](Cc2ccccc2I)(C(=O)NC2CC2)[C@H](c2ccc(CO)cc2)N1Cc1ccccc1Cl`, the composite z-score in experiment [1] was 0.558; in experiment [2], 0.478; in experiment [3], 0.221; in experiment [4] it was 0.487; in experiment [5] it was 1.23; in experiment [6], 1.36. In addition, the composite z-score in experiment [7] was 1.27; in experiment [9], 0.496; in experiment [10] it was -0.105; in [11], 1.36; in experiment [15], 1.91; in experiment [17] it was 0.349. The composite z-score turned out to be 1.53 in experiment [18], 0.856 in experiment [19] and 0.178 in [20]. In addition, the z-score in [8] is -2.71 (inactive); in experiment [12], 0.07 (inactive); in experiment [13] it was 0.376 (inactive); in [14], 1.57 (inactive); in [16], -1.02 (inactive).
As to `O=C1O[C@@H](c2ccccc2)[C@@H](c2ccccc2)N2[C@@H](c3ccc(O)cc3)[C@]3(C(=O)Nc4ccc(C#CC5(O)CCCCCC5)cc43)[C@@H](C(=O)N3CCN(c4ncccn4)CC3)[C@H]12`, the composite z-score in [1] is -0.381; in [2], 0.0262; in experiment [3], 0.0011; in [4] it was 0.349; in [5] it was 0.609; in experiment [6], 1.6. For the same compound, the composite z-score was 1.22 in [7]; 0.204 in [9]; -0.0994 in experiment [10]; 1.34 in experiment [11]; 2.75 in experiment [15]; -0.114 in [17]. Also, the values for the composite z-score in [18], in experiment [19] and in experiment [20] were 0.864, 0.886 and -0.0399, respectively. In addition, the z-score in [8] was -0.0311 (inactive); in experiment [12], 0.979 (inactive); in [13], 0.37 (inactive); in experiment [14], 0.924 (inactive); in experiment [16], 1.52 (inactive).
For `CC(C)(C)N1CC=CC23O[C@@H]4C=CCCOC(=O)C4[C@H]2C(=O)N(CCCO)[C@@H]3C1=O` (stereo not given in full), the composite z-score in [1] is 0.248; in experiment [2], -0.527; in [3] it was -0.181; in experiment [4], -0.642; in experiment [5], -1.5; in [6], -0.509. Besides, the composite z-score was -0.174 in [7]; -0.383 in experiment [9]; -0.0994 in experiment [10]; -1.49 in experiment [11]; -1.09 in experiment [15]; -0.195 in experiment [17]. Further, the composite z-score in [18] is -0.399; in [19] it was -1.7; in experiment [20], -0.268. Further, the z-score was 0.489 (inactive) in experiment [8]; 0.0588 (inactive) in [12]; -0.37 (inactive) in [13]; -0.199 (inactive) in experiment [14]; 1.04 (inactive) in experiment [16].
